About 2,200 (0.71%) of roughly 310,000 compounds showed an effect of 50% or more. Effects have a minus sign here. What follows is part of a selection rich in strong results, with near analogues and random picks from the rest.
target: human ether-à-go-go-related gene (hERG) potassium channel (human, UniProt Q12809); assay: primary screen, population patch clamp on CHO cells stably expressing hERG; higher = less effect of the substance
Sequence (Q12809 whole entry, looked up): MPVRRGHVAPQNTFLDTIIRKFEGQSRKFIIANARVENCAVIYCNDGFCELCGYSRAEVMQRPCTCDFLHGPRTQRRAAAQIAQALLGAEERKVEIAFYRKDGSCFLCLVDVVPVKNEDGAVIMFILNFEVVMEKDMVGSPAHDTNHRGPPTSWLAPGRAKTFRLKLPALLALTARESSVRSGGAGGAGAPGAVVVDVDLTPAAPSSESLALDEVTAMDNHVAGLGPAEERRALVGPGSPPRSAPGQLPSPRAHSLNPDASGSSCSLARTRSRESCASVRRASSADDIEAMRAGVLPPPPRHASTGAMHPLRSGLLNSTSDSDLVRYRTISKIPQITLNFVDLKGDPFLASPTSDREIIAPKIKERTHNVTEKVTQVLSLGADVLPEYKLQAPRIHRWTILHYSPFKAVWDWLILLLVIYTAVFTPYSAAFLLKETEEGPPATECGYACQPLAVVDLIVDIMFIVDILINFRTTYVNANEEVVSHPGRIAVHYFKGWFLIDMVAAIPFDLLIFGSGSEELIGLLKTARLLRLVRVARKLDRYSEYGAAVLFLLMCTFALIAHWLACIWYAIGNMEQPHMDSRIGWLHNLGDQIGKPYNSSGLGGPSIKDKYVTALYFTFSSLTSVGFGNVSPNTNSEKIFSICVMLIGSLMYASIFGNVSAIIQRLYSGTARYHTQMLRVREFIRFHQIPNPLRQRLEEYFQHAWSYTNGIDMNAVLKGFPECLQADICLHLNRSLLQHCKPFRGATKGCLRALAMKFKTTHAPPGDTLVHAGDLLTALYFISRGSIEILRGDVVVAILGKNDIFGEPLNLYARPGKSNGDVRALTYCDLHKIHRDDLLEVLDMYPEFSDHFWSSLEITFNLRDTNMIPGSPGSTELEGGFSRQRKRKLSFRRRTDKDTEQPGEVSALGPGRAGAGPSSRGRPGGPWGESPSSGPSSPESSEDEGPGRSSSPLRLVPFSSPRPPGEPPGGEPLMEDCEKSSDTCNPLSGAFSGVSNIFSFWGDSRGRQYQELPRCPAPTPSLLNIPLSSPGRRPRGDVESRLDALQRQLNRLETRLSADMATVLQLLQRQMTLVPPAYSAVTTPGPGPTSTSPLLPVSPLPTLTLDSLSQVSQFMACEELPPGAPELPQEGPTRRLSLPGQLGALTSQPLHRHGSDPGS

Row | SMILES | hERG current change (%, negative = inhibition) at 1uM [%]
1 | CCCCn1c(N)c(N(CCOC)C(=O)C2CCN(S(=O)(=O)c3ccc(C)cc3C)CC2)c(=O)[nH]c1=O | 14.6
2 | Fc1ccc(N2CCN(C3=Nc4cccc5cccc3c45)CC2)cc1 | -69.4
3 | COc1cccc(C(c2sc3nc(C)nn3c2O)N2CCN(c3ccccc3F)CC2)c1 (centres unmarked) | 10
4 | CCN1CCCC1CNc1ncnc2c1[nH]c1ccc(Cl)cc12 (centres unmarked) | -85.5
5 | Cc1ccc(CN2CCC(c3cc(-c4ccc(Cl)cc4)n[nH]3)CC2)cc1 | -78.1
6 | N/C(=N\OC(=O)CCC1CCCCC1)c1cccc([N+](=O)[O-])c1 | 3.64
7 | O=C(COc1ccccc1Cl)N1CCN(c2ccc([N+](=O)[O-])c(N3CCCCC3)c2)CC1 | 0.717
8 | CC(=O)Nc1ccc(-c2nnc(SCc3ccccc3C#N)n2C)cc1 | -5.5
9 | Cn1nc(C(F)(F)F)cc1C(=O)O | 17.3
10 | CCN1C(=C(C#N)C#N)C=Cc2ccccc21 | 15.9
11 | CCN(CC)CCn1c(NC(=O)c2ccc(Cl)cc2)nc2ccccc21 | -0.305
12 | O=C(CN1CCN(c2ccc(Cl)cc2)CC1)NCc1ccccc1 | -23.6
13 | CCOC(=O)c1c(NC(=S)Nc2ccccc2)sc2c1CCN(CC)C2 | -80.2
14 | CCCCNC(=S)NNC(=O)c1cc(C2CC2)nc2ccccc12 | 13.2
15 | O=C(CCSc1nc2ccccc2o1)N1CCOCC1 | 8.39
16 | O=C1NC(Cc2ccccc2)c2nc3ccc(Cl)cc3c(=O)n2-c2ccc(Cl)cc21 (centres unmarked) | 10.4
17 | COc1cc(OC)cc(C(=O)NC(=S)Nc2nnn(C)n2)c1 | 13
18 | O=C(NCc1ccccc1)/C(=C\c1ccccc1)NC(=O)c1ccco1 | 11.9
19 | COc1ccc(NS(=O)(=O)c2ccc(NS(C)(=O)=O)cc2)cc1 | 6.82
20 | CCN(CC)CCOC(=O)c1ccc(N/C=C(/C#N)c2nc(-c3cccc(OC)c3)cs2)cc1 | 13.7
21 | O=C(/C=C/c1cccnc1)c1cc(F)ccc1O | 8.59
22 | CN1CCN(NC(=O)c2ccccc2F)CC1 | 11.7

Row | SMILES | hERG current change (%, negative = inhibition) at 1uM [%]
23 | Cc1ccc2c(c1)Oc1ccc(NC(=O)CCCl)cc1C(=O)N2 | 3.94
24 | Cc1cc(C)nc(-n2ncc3c2CC(C)CC3=O)n1 (centres unmarked) | 11.4
25 | COc1cc(C(=O)NC2CCCCC2)ccc1OC1CCN(C(C)=O)CC1 | 11.4
26 | COc1ccc(/C=N/NC(=O)c2cccnc2)cc1CN1CCc2cc(OC)c(OC)cc2C1C (centres unmarked) | 1.82
27 | CN1CCC(=O)N([C@H](CSc2ccccc2)c2ccccc2)CC1 | -46.4
28 | CCOC(=O)C1(CC2CC2)CCN(Cc2ccc(OC)cc2F)CC1 | -73.3
29 | CCOc1ccc(NC(=S)NCCCN2CCN(c3ccc(OC)cc3)CC2)cc1 | -29.3
30 | CCN(CC(=O)NCc1ccc(F)cc1)Cc1nc2ccccc2c(=O)[nH]1 | -8.93
31 | CC(C)NC(=O)C1CCN(C2CCN(C(=O)c3cc4c(s3)CCCCC4)CC2)CC1 | 6.33
32 | COc1cn(-c2ccccc2)nc1C(=O)OCC(=O)Nc1ccc(C)c(C)c1 | 12.1
33 | CCOC(=O)c1c(CN2CCN(c3ccccc3)CC2)oc2ccc(O)cc12 | 12.6
34 | COc1ccc(/C=C2\Oc3cc(OC(=O)N4CCOCC4)ccc3C2=O)cc1 | 3.7
35 | COc1ccc2c(c1)CCc1c(C(=O)N3CCCCCC3)noc1-2 | -1.37
36 | Cc1cc(N2CCN(C(=O)c3ccco3)CC2)nc(-c2ccccc2)n1 | -22.6
37 | CCC1CCCCN1CCCNC(=O)c1cn(C)c2ccc(S(=O)(=O)N(C)C3CCCCC3)cc2c1=O (centres unmarked) | -2.04
38 | Cc1ccc(Cl)cc1N1CCN(C(=O)Cc2cn(C)c3ccccc23)CC1 | 13.8
39 | CCn1cc(C(=O)N2CCC3(CC2)OCCO3)c(=O)c2cc(S(=O)(=O)N3CCCC3)ccc21 | 15.9
40 | CCN(CC)CCNC(=O)c1[nH]c2ccc(OCc3ccccc3)cc2c1C | -61.3
41 | CCOC(=O)C1(Cc2ccc(Cl)cc2)CCN(Cc2nccn2CC)CC1 | -57
42 | COc1ccc(C[C@H]2CN3C(=NC[C@@H]3C(C)C)N2CCNC(=O)c2ccc(C)c(Br)c2)cc1 | -66.8
43 | OCC1(Cc2ccc(Cl)cc2)CCN(Cc2ccc(F)c(F)c2)CC1 | -4.29
44 | CC12CC3CC(C)(C1)CC(C(=O)NNC(=O)c1ccncc1)(C3)C2 | -7.13

Row | SMILES | hERG current change (%, negative = inhibition) at 1uM [%]
45 | CCC(=O)Nc1nc(C)c(C(=O)N2CCCCC2)s1 | 12.8
46 | COc1ccc(CNS(=O)(=O)c2ccc(-n3cnnn3)c(OC)c2)cc1 | -2.65
47 | Cc1cccn2c(=O)c3cc(S(=O)(=O)c4ccccc4)c(=N)n(CC4CCCO4)c3nc12 (centres unmarked) | 7.88
48 | O=C(c1ccc2c(c1)N(Cc1ccccc1)C(=O)CS2)N1CCOCC1 | 1.45
49 | N=c1c2c(-c3ccccc3)c(-c3ccccc3)n(Cc3ccco3)c2ncn1CCCn1ccnc1 | -63.6
50 | COc1ccc2[nH]c(CN3CCN(CC=C(C)C)C(CCO)C3)c(C)c2c1 (centres unmarked) | 10.7
51 | Cc1ccc(-c2cc(C(=O)N3CCN(C4CCS(=O)(=O)C4)CC3)c3ccccc3n2)cc1 (centres unmarked) | -3.04
52 | CCC(=O)Nc1nnc(-c2ccco2)o1 | 2.56
53 | Cc1ccccc1CN1CCC(n2nccc2NC(=O)CCCc2ccccc2)CC1 | 7.05
54 | CCc1ccc(CN(C)C(=O)C2CCC(=O)N(Cc3cccc(OC)c3)C2)nc1 (centres unmarked) | 4.11
55 | C[C@@H]1CN(Cc2nc(Cc3ccccc3F)no2)C[C@H](C)O1 | 8.68
56 | O=C(CCN1CCN(c2ccc(Cl)cc2)CC1)Nc1ccccc1F | 5.25
57 | NC(=O)CSc1nc2ccccc2c(=O)n1Cc1ccco1 | -15.1
58 | CCCCc1n(CC(=O)c2ccc(Cl)cc2)c2ccccc2[n+]1C.[Br-] | 10.7
59 | CCOC(=O)c1ccc(NC(=S)N(CCCN(CC)CC)Cc2ccco2)cc1 | -57.9
60 | CC(=O)Nc1ccc(S(=O)(=O)N2CCC(n3cnc4cc(F)ccc43)CC2)cc1 | -26.4
61 | COc1ccc(C(F)(F)F)cc1NC(=O)c1nc2nc(C)cc(C(F)F)n2n1 | 17.2
62 | O=C(Nc1ccnn1C1CCN(C/C=C/c2ccccc2)CC1)c1cccc(F)c1 | -58.5
63 | Cc1cccc2cc(-c3nc4c(C)cccn4c3NCc3ccco3)c(=O)[nH]c12 | 2.58
64 | CC(C)(C)OC(=O)N[C@@H](Cc1ccccc1)C(=O)N1CCC(C(=O)N[C@@H](Cc2c[nH]c3ccccc23)C(=O)O)CC1 | 15
65 | CCOC(=O)c1oc2ccccc2c1CSc1nnnn1-c1ccc(C)cc1 | 5.36
66 | CCOC(=O)c1c(C)[nH]c(C)c1S(=O)(=O)NCC1CCN(Cc2ccccc2F)CC1 | 8.12

Row | SMILES | hERG current change (%, negative = inhibition) at 1uM [%]
67 | COc1ccc(CCn2c(=N)c(C(=O)NCC3CCCO3)cc3c(=O)n4ccccc4nc32)cc1 (centres unmarked) | -84.4
68 | Oc1ccc(/C=N/N2CCCCC2)cc1O | 14.2
69 | COc1ccc(CN2C=C3C(=O)C(C)(OC(=O)C4CCCC4)C(=O)C=C3C=C2c2ccsc2)cc1 (centres unmarked) | -2.57
70 | CCCn1cc(CN2CCCC(C(=O)c3cccc(OC)c3)C2)c(C)n1 (centres unmarked) | -14.5
71 | O=C1N(Cc2cccc(Cl)c2)C[C@@H]2C[C@@H](c3cccn3-c3cccnc3)N3CCC[C@@]123 | 3.63
72 | COc1cccc(CC2(CO)CCCN(Cc3ccc(OC)c(C)c3OC)C2)c1 (centres unmarked) | -80.2
73 | CCOc1ccc2nc(SCC(=O)N(CC(C)C)c3c(N)n(Cc4ccccc4)c(=O)[nH]c3=O)[nH]c2c1 | 9.81
74 | Cc1cc(C)nc(SCc2nnc(SCc3ccc([N+](=O)[O-])cc3)n2Cc2ccco2)n1 | -57.5
75 | Clc1ccc(/C=N/Nc2nnc(-c3ncc[nH]3)c3ccccc23)cc1 | 4.89
76 | CCOC(=O)C1CCN(C/C=C/c2ccccc2[N+](=O)[O-])CC1 | -57
77 | O=S(=O)(c1ccccc1Cl)N1CCC(Cc2ccccc2)CC1 | 13.5
78 | O=C(c1cccc(C(F)(F)F)c1)N1CCN(S(=O)(=O)c2ccc(Cl)s2)CC1 | 3.68
79 | CN(C)CCCNCC(=O)Nc1ccc(Cl)cc1C(=O)c1ccccc1.O=C(O)C(=O)O | -21.2
80 | COc1ccc(C(CCNCc2ccc(N(C)C)cc2)c2ccccc2OC)cc1 (centres unmarked) | -18.4
81 | CCOC(=O)/C(C#N)=C1/C=CN(c2ccccc2)C=N1 | 7.43
82 | Cc1csc2nc(CSc3nc4ccccc4o3)c(Br)n12 | 15.9
83 | COc1ccccc1NC(=S)NC1CCCC1 | 14.8
84 | COc1cccc2sc(NN)nc12 | 0.731
85 | COc1cccc(CN2CCN(Cc3[nH]c4ccccc4c3C)CC2CCO)c1 (centres unmarked) | -11.2
86 | COc1ccc(C(=O)N2CCN(c3ccccc3Cl)CC2)cc1S(=O)(=O)NC1CC1 | 7.63

Reference: publication PMC4336329 (PLoS ONE, 2015)
